Screening data from PubChem BioAssay.
In the library only some 3.8% were active in any assay of this set; here they are far more common.
proKLK7 act: proKLK7 (human) activation, primary screen | P49862 | purified proKLK7, EDANS-DABCYL substrate fluorescence; 100% is mature enzyme control, 0% vehicle | activation, % at 7 µM | 370,000 tested, 0.9% active | AID 652039;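 active = activation above the mean of all tested compounds plus 3 SD, computed per campaign excluding outliers beyond control limits, cut at about 13% in these data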
Ecoli rRNA inh: selective bacterial rRNA inhibition in E. coli; E. coli WT GFP vs humanized-ribosome RFP mutants, fluorescence, 24 h; stronger effect = lower value; DMSO median 0, no signal -100; GFP signal change (wild-type ribosome), % (concentration not given with the values); 350,000 tested, 1.6% active;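 active = significant combined selectivity score with lowered wild-type GFP, culture density cut under 30%, mutant RFP and density less affected; inactive = any of these conditions unmet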
ADAM17 inh: ADAM17 inhibition, QFRET primary screen | recombinant ADAM17, EDANS/DABCYL FRET peptide cleavage | inhibition, % at 6.95 µM | 370,000 tested, 0.83% active;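 active = inhibition above the mean of compounds lying between control limits plus 3 SD, set per campaign, cut at about 8.5% in these data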
Target sequence (P78536 215-824 limits assumed): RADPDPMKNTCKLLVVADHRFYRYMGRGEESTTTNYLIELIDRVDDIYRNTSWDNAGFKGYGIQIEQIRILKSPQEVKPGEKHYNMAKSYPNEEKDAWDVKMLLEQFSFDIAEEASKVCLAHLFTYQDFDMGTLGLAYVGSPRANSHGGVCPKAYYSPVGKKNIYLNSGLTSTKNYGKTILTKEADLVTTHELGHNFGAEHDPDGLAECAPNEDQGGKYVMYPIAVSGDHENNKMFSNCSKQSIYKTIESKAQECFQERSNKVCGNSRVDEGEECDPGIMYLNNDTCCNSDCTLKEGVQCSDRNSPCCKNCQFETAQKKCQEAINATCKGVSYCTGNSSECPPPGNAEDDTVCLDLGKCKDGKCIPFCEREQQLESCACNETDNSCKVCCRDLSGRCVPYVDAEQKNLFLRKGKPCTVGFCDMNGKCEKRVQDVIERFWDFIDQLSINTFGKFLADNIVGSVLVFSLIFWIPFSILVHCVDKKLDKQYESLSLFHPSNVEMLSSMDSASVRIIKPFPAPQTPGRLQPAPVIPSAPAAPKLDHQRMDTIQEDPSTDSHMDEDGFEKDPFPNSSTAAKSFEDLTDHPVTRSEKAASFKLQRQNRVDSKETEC
ADAM10 inh: ADAM10 inhibition, QFRET primary screen; 370,000 tested, 0.62% active; O14672; recombinant ADAM10, EDANS/DABCYL FRET peptide cleavage, 3 h; inhibition, % at 7 µM;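 active = inhibition above a per-campaign cutoff equal to the mean of compounds falling between control-based bounds plus 3 SD, cut at about 20% in these data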
FGF22 binding: shifts melting point of recombinant human FGF22 | 340,000 tested, 1.5% active | activity (Tm shift, normalised), % at 9.99 µM | AID 651658 | recombinant FGF22 thermal shift, SYPRO orange fluorescence; percent of sucrose octasulfate shift, DMSO zero | Q9HCT0;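 active = mean Tm shift, scaled 0 neutral to 100 positive control, at about 1.3% or above, every replicate too, limit read from the data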
Each line names hits and unclear results; the compound was inactive in the other large screens.

c1csc(-c2nc3nc4ccccc4nc3n2Cc2ccc3c(c2)OCO3)c1	none (no result: Ecoli rRNA inh, FGF22 binding)
COCCNC(=O)C[C@H]1C[C@H]2c3cc(NS(=O)(=O)c4ccc(F)cc4)ccc3O[C@H]2[C@@H](CO)O1	none (no result: proKLK7 act, ADAM17 inh, ADAM10 inh)
Cc1ccc(-n2cc(-c3ccccc3)c3c(N4CCN(C)CC4)ncnc32)cc1	none
CCN(CCn1cccn1)C(=O)CC1C(=O)NCCN1Cc1cc(OC)cc(OC)c1 (stereo unspecified)	FGF22 binding 44
O=C(CCc1c[nH]c2ccccc12)Nc1ccc(Nc2ccccc2)cc1	FGF22 binding 1.4
O=C(O)CCCN1C(=O)C2C3CCC(O3)C2C1=O (stereo unspecified)	none (no result: Ecoli rRNA inh, FGF22 binding)
Cc1ccc([N+](=O)[O-])cc1CN1CCN(c2ncc(Cc3ccccc3)cn2)CC1	FGF22 binding 43.2
O=CNc1ccc2c3c(cccc13)-c1ccccc1-2	FGF22 binding 45
O=C(NCCc1c[nH]c2ccccc12)/C(=C/c1cccnc1)NC(=O)c1cccs1	Ecoli rRNA inh -28
CC(C)n1c(O)c(N=Nc2ccc(Cl)c(C(=O)O)c2)c2ccccc21	Ecoli rRNA inh -18.2
C[C@H](CO)N1C[C@H](C)[C@H](CN(C)Cc2ccccc2)OCc2ccccc2-c2ccccc2C1=O	none (no result: proKLK7 act, ADAM17 inh, ADAM10 inh)
CCOC(=O)[C@@H]1[C@H]2COc3ccc(Br)cc3[C@H]2N2C(=O)N(c3ccc(C(F)(F)F)cc3)C(=O)[C@]12C	ADAM10 inh 23.6
CCc1nnc(NC(=O)CSc2nnc(-c3ccccc3O)o2)s1	Ecoli rRNA inh -26.5
CO[C@H]1CN(C)C(=O)c2ccc(NC(C)=O)cc2OC[C@H](C)N(C(=O)c2ccncc2)C[C@@H]1C	none (no result: proKLK7 act, ADAM17 inh, ADAM10 inh)
CCc1nnc(NC(=O)CS(=O)(=O)Cc2ccccc2)s1	FGF22 binding 1.5
CCOC(=O)N1CCN(C(=O)c2ccc(N(Cc3ccc(Cl)cc3)S(C)(=O)=O)cc2)CC1	none (no result: FGF22 binding)
O=C(c1ccc(Cl)c(Cl)c1)N1CCC(=O)N(C(COCc2cccc(Cl)c2)Cc2ccccc2)CC1 (stereo unspecified)	ADAM17 inh 13, ADAM10 inh 29 (no result: Ecoli rRNA inh)
Cc1ccc(S(=O)(=O)NC2CCN(Cc3cccc(OCCO)c3)CC2)cc1	none (no result: proKLK7 act, Ecoli rRNA inh, ADAM17 inh, ADAM10 inh)
COCC1CN(CCc2ccc(F)cc2)S(=O)(=O)c2c(F)cccc2O1 (stereo unspecified)	Ecoli rRNA inh -22.1
N#Cc1cnn2c(-c3cccc(C(F)(F)F)c3)ccnc12	none
CO[C@H]1CN(C)C(=O)c2cc(NC(=O)C3CCOCC3)ccc2OC[C@H](C)N(C(C)=O)C[C@@H]1C	none (no result: proKLK7 act, ADAM17 inh, ADAM10 inh)
O=C(NCC1CC1)[C@H]1[C@H](CO)[C@H]2Cn3c(ccc(-c4ccccc4)c3=O)[C@H]2N1Cc1cocn1	none (no result: proKLK7 act, ADAM17 inh, ADAM10 inh)
Cc1ccc(/C=C/C(=O)O)cc1S(=O)(=O)NC1CCS(=O)(=O)C1 (stereo unspecified)	FGF22 binding 43
O=C(Cn1nc(C(F)F)cc1C(F)F)NNC(=S)Nc1ccc(F)cc1	none (no result: Ecoli rRNA inh, FGF22 binding)
COc1ccc(NC(=O)/C=C/c2ccccc2[N+](=O)[O-])c(OC)c1	Ecoli rRNA inh -22.8
C[C@H]1CCCCO[C@H](CN(C)S(=O)(=O)c2cn(C)cn2)[C@@H](C)CN([C@@H](C)CO)C(=O)c2cc(NS(=O)(=O)c3cn(C)cn3)ccc2O1	none (no result: proKLK7 act, ADAM17 inh, ADAM10 inh)
C[C@@H]1CCCCO[C@H](CN(C)C(=O)NC2CCCCC2)[C@H](C)CN([C@@H](C)CO)C(=O)c2cc(NS(=O)(=O)c3ccccc3)ccc2O1	none (no result: proKLK7 act, ADAM17 inh, ADAM10 inh)
COc1ccc(S(=O)(=O)Nc2ccc3c(c2)C(=O)N([C@@H](C)CO)C[C@H](C)[C@@H](CN(C)S(C)(=O)=O)OCCCC[C@@H](C)O3)cc1	none (no result: proKLK7 act, ADAM17 inh, ADAM10 inh)
CCCC(=O)N1CCN(c2ccc(NC(=O)c3ccc([N+](=O)[O-])o3)cc2Cl)CC1	Ecoli rRNA inh -38.6
CCO[C@@H]1OC(C(=O)O)=C[C@H](C2CC2)[C@H]1CCCO	FGF22 binding 44
Cc1ccc(S(=O)(=O)c2nnn3c2nc(N2CCC(C(N)=O)CC2)c2ccccc23)cc1	none
O=C(C[C@H]1C[C@H]2c3cc(NC(=O)CC4CC4)ccc3O[C@H]2[C@@H](CO)O1)NCc1ccc2c(c1)OCO2	none (no result: proKLK7 act, ADAM17 inh, ADAM10 inh)
C[C@@H](NC(=O)C[C@H]1CC[C@@H]2[C@H](COC[C@H](O)CN2C(=O)Nc2cccc(F)c2)O1)c1ccccc1	none (no result: proKLK7 act, ADAM17 inh, ADAM10 inh)
COc1ccc(C(=O)NCC(c2ccco2)N2CCc3ccccc32)c(OC)c1 (stereo unspecified)	Ecoli rRNA inh -23.9 (no result: FGF22 binding)
CC(=O)N(C)C[C@@H]1Oc2ccc(N(C)C)cc2C(=O)N(C)C[C@@H]1C	none (no result: proKLK7 act, ADAM17 inh, ADAM10 inh, FGF22 binding)
CC1=NN(C(N)=S)C(=O)C1N=Nc1c(Cl)cc([N+](=O)[O-])cc1Cl (stereo unspecified)	Ecoli rRNA inh -26
COc1ccc(C2CC(=O)Oc3cc(C)c(Cl)cc32)cc1 (stereo unspecified)	none
CO[C@@H]1CN(C)C(=O)c2cc(NC(=O)NC(C)C)ccc2OC[C@H](C)NC[C@@H]1C	none (no result: proKLK7 act, ADAM17 inh, ADAM10 inh, FGF22 binding)
O=[N+]([O-])c1ccc(NN=C(C2CC2)C2CC2)c([N+](=O)[O-])c1	Ecoli rRNA inh -21
CC(NCc1ccccc1Cl)C(=O)Nc1ccc(S(=O)(=O)N2CCCC2)cc1 (stereo unspecified)	none (no result: Ecoli rRNA inh, FGF22 binding)
C=CCN1CCc2c(cc(O)c(O)c2Cl)C(c2ccccc2)C1 (stereo unspecified)	none
Cc1noc(C)c1NC(=O)Nc1ccc2c(c1)C(=O)N([C@H](C)CO)C[C@@H](C)[C@H](CN(C)S(=O)(=O)c1cccs1)O2	none (no result: proKLK7 act, ADAM17 inh, ADAM10 inh)
C[C@H]1CN([C@@H](C)CO)C(=O)c2cc(C3=CCCCC3)cnc2O[C@@H]1CN(C)C(=O)c1ccncc1	none (no result: proKLK7 act, ADAM17 inh, ADAM10 inh)
CCN(CC)S(=O)(=O)c1ccc2c(c1)nc(CCC(=O)O)n2CC	none
O=C(NCCSCc1ccco1)Nc1cc(Cl)cc(Cl)c1	Ecoli rRNA inh -51
CC(C)NC(=O)Nc1ccc2c(c1)C(=O)N(C)[C@H]1CC[C@@H](CC(=O)NC3CCCCC3)O[C@H]1CO2	none (no result: proKLK7 act, ADAM17 inh, ADAM10 inh)
CCc1ccc([C@H]2[C@@H]3C(=O)C[C@@H]4C(=O)N(C)C(=O)[C@@H]4[C@@H]3CN2S(=O)(=O)c2ccc(C)cc2)cc1	none
COc1ccc(NC(=O)CN2CCc3ccccc3C2)c(OC)c1	none
Cc1ccc(-c2cc(-c3n[nH]c(=S)o3)c3ccccc3n2)cc1	Ecoli rRNA inh -18.4
COc1cc(CN2CCN(c3ccccc3F)CC2)c([N+](=O)[O-])cc1OC	FGF22 binding 43.8
